Inconclusive results are not listed. A number with no mark means an inactive call. Calls of active or inactive are those of the source. The call rests on the fitted dose curve; in most records, active means well fitted inhibition curve with a large enough effect; inconclusive means small, poorly fitted or top-dose-only effect; inactive means no such curve, though single readings can be large or run the other way.
Molecular target: Polyunsaturated fatty acid lipoxygenase ALOX15 (Homo sapiens) (UniProt P16050)
Sequence (P16050 whole entry, looked up): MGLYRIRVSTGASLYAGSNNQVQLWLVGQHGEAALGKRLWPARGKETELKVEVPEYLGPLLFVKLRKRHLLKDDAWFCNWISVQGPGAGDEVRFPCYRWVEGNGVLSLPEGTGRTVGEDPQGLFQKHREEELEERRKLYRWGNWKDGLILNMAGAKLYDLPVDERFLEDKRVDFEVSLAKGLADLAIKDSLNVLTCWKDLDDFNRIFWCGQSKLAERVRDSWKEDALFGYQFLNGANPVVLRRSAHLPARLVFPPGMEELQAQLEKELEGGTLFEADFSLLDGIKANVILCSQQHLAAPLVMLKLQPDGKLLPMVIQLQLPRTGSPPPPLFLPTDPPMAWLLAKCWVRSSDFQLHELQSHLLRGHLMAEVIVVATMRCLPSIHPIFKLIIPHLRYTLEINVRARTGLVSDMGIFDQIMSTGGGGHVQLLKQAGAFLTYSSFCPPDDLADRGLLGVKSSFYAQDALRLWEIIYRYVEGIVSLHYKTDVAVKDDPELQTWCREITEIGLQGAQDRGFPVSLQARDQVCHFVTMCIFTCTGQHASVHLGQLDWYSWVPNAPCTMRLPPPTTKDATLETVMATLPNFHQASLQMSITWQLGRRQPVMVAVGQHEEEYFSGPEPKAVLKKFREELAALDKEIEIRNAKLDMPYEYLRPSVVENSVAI
Test: Confirmation qHTS Assay for Inhibitors of 15-hLO (15-human lipoxygenase)
Conditions: purified enzyme, xylenol orange hydroperoxide absorbance; max response: hits give low values
Source text: Assay Provider: Holman, T.R., University of California, Santa Cruz Screening Center PI: Austin, Christopher P. Screening Center: NIH Chemical Genomics Center Human lipoxygenase 15hLO-1 is a member of the closely related lipoxygenase family of enzymes which catalyze the site-specific oxidation of arachidonic acid to various hormone precursor molecules and as such is a candidate for drug development in a variety of disease areas, such as cancer and inflammation. Inhibition of 15hLO-1 activity was screened by utilizing arachidonic acid as a substrate. The extent of hydroperoxide product formation was measured by a secondary chromogenic reaction in which xylenol orange (XO, Sigma-Aldrich, cat. number 39,818-7) reacts with the ferric ions produced from the reaction between the hydroperoxide and ferrous ions. The Fe(III)-XO complex is characterized with red-shifted absorbance at 560 nm. A purified preparation of human 15hLO-1 was supplied by Professor Ted Holman, University of California, Santa Cruz. This assay includes some confirmation and follow-up compounds for related primary screening assay AID 887.
Assay Protocol: Buffer: 25 mM Hepes pH 7.5, 0.01% Triton X-100. Reagents/Controls: Buffer in columns 3 and 4 as negative control (no enzyme). Substrate solution: 50 uM arachidonic acid (Sigma-Aldrich, St. Louis, MO) final concentration dispensed throughout the plate. Enzyme: 40 nM 15hLO-1 final concentration in columns 1, 2, 5-48. Column 1 is neutral (100% activity). Column 2 contained pin-transferred titration of NDGA (nordihidroguaiaretic acid, Sigma-Aldrich, N 5023, top concentration 10 mM in DMSO, then 1:2 dilution in duplicate). (Dilution factor: 23 nL into 4 uL.) Chromogenic detection reagent (divalent iron/xylenol orange, Fe-XO): 200 uM xylenol orange plus 300 uM ferrous ammonium sulfate prepared freshly in 50 mM sulfuric acid. Assay Steps: Three uL of enzyme were dispensed to 1536-well Greiner black clear bottom plates. Compounds and controls (23 nL) were transferred via Kalypsys PinTool. The plates were incubated for 15 min at room temperature, and then 1 uL of substrate solution was added to start the reaction. After room temperature incubation for 6 minutes, 4 uL of Fe-XO solution was added to each well followed by a short spin (1000 rpm, 15 sec) and the plates were then incubated for 30 min. The absorbance at 405 and 573 nm were measured using ViewLux (Perkin-Elmer) High-throughput CCD imager and absorbance protocol settings. The 573-to-405 absorbance ratio was used to compute reaction progress.

SMILES	max response [%]	Potency
O=C(Nc1nc2n(n1)C(c1ccccc1)CC(c1ccc(Cl)cc1)N2)c1ccco1 (configuration not stated)	-20.1	
CCCC(=O)NC(c1ccco1)c1cc(Cl)c2cccnc2c1O (configuration not stated)	-17.9	
CCOC(=O)c1c(NC(=O)CN2CCOCC2)sc2c1CCCC2		31.6 µM (active)
O=C1C2C3CCCC3=C3CCCC3C2C(=O)N1c1cccc(Cl)c1 (configuration not stated)		14.1 µM (active)
CCOc1ccc(NS(=O)(=O)c2ccc3[nH]cc(C(=O)N(CC)CC)c(=O)c3c2)cc1	-12.4	
c1csc(C2Nc3cccc4cccc(c34)N2)c1		8.91 µM (active)
COc1ccccc1CNc1ncncc1-c1ccoc1		11.2 µM (active)
COc1ccc(OC)c(NC(=O)NC2(C(F)(F)F)Oc3ccccc3O2)c1	-7.82	
CCCCn1c(Cc2ccccc2)n[nH]c1=S	-14.5	
Clc1ccc(-c2nnc(C3CCCCC3)o2)cc1	-10.3	
COC(=O)c1ccc(C(=S)N2CCOCC2)cc1		15.8 µM (active)
COc1ccc(NC(=O)CSc2nc(O)cc(=O)n2-c2ccccc2OC)cc1	-13.4	
COC(=O)c1ccc2c(c1)C(=O)N(C1CCCCC1)C2=O	-13.1	
CC(=O)NCCNc1ncncc1-c1ccc(N(C)C)cc1	-61.2	
O=C(C1=C(O)C(=O)N(Cc2ccco2)C1c1cccnc1)c1cc2ccccc2o1 (configuration not stated)	-10.1	
Cc1c(N/C=C/C(=O)c2cccs2)c(=O)n(-c2ccccc2)n1C	-25.2	
O=C(Nc1cccc(F)c1)N1CCCC2(CCN(C(=O)c3ccco3)CC2)C1	-7.24	
COc1ccccc1-n1c(SCC(=O)Nc2ccc(C)cc2)nc(O)cc1=O	-8.11	
O=C(Cc1cc(=O)[nH][nH]1)N/N=C/C=C/c1ccccc1	-11.2	

SMILES	max response [%]	Potency
Cc1cccc(CNc2ncnc3ccc(-c4ccc5c(c4)OCO5)cc23)c1	-24.2	
NC(=O)c1cccc2c3c([nH]c12)CCCC3		10 µM (active)
CN1CCN(C(c2cccnc2)c2ccc3cccnc3c2O)CC1 (configuration not stated)	-27.2	
Cc1ccc(-c2ccc(/C=C3\C(=O)ON=C3c3ccccc3)o2)c([N+](=O)[O-])c1		2.51 µM (active)
Cc1cc(/C=N/NC(=O)Cn2c3ccccc3c(=O)c3ccccc32)c(C)n1-c1ccccc1		11.2 µM (active)
O=C(Nc1nnc(-c2ccccc2)o1)c1ccc(Cl)cc1	-12.7	
COc1cccc(-c2nc(NC3CCNCC3)c3ccccc3n2)c1	-13.6	
Cc1noc(C)c1-c1nc(N(C)Cc2ccco2)c2ccccc2n1	-25.4	
CCC(=O)N(Cc1cc(=O)[nH]c2ccccc12)C1CCCCC1	-6.49	
Cc1ccc(OCC(=O)Nc2ccc(N3CCCC3)cc2)cc1C		15.8 µM (active)
O=C(Nc1nnc(-c2ccco2)s1)C1CCCCC1	-11.3	
Clc1ccc(NNc2ccnc3cc(Cl)ccc23)cc1	-9.48	
Oc1ccc2ccccc2c1CNc1cnc2ccccc2c1		14.1 µM (active)
COCCSc1ccccc1C(=O)NCc1ccco1	-26.5	
COc1cccc(-c2nccc(NCc3ccccc3OC)n2)c1		11.2 µM (active)
O=C(c1ccncc1)N1CCC2(CCCN(Cc3nccs3)C2)CC1	-6.92	
Cc1cc(Nc2nnnn2-c2ccccc2)n(-c2ccc(Cl)cc2)n1	-13	
CN(C)CCC(=O)c1ccc(Cl)cc1	-16.6	

Source: PubChem BioAssay AID2157 (National Center for Advancing Translational Sciences (NCATS), 2009)
